Sampled rows, rich in hits. Any-hit rate of the full collection: about 4.6%.
D1 potentiator – potentiators of human D1 dopamine receptor; P21728; HEK293 TREx D1 cells, calcium flux, dopamine EC20 potentiation; potentiation, % at 10 µM; 360,000 tested, 0.036% active; in the data active = potentiation above about 30%; note: 0% is about no effect
Target sequence (P21728 whole entry, looked up): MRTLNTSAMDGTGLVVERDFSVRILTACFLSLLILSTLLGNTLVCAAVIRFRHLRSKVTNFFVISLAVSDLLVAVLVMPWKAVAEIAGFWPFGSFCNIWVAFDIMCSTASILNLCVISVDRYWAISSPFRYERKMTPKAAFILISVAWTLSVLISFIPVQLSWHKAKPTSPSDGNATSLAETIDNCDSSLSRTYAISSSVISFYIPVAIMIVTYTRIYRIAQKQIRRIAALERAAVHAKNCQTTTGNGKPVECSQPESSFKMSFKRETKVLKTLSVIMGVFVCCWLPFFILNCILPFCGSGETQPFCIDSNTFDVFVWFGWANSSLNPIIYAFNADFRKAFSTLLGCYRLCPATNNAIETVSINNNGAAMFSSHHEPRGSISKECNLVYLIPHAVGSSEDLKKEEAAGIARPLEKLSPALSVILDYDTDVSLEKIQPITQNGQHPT
TRHR agonist – TRH receptor (human) agonism | P34981 | TRHR cells, calcium flux fluo-8, FDSS agonist mode | activation, % at 2 µM | 360,000 tested, 0.18% active | AID 493084; note: 0% is about no effect
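TRHR-expressing cells, plated overnight in medium with 10% serum, were loaded with fluo-8 calcium dye at room temperature. After a 10 s baseline, library compound was pin-added and calcium release was recorded kinetically (ex 480/em 530) as agonist response.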
D1 antag – blocks dopamine activation of the human D1 receptor | 360,000 tested, 3.2% active | HEK293 TREx D1 cells, calcium flux, dopamine EC80; stronger effect = lower value | P21728 | activity change, negative = inhibition, % at 10 µM; in the data active = activity change below about -30%; note: % is set by controls: 0 for no effect and ±100 for the full control effect
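Allosteric or orthosteric antagonism assessed as attenuation of the calcium response to EC80 dopamine, added 180 s after compound, in induced HEK293 Trex D1 cells loaded with no-wash calcium dye.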
D1 agonist – human D1 receptor agonism; P21728; HEK293 T-REx D1 cells, calcium flux, agonist mode; activation, % at 2 µM; 360,000 tested, 1% active; note: 0% is about no effect
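Inducible HEK293 T-REx D1 cells, force-coupled to calcium signalling, were plated at 4000 cells/well with tetracycline and held overnight at 30 C. After no-wash calcium dye loading, compound-evoked calcium rise over 180 s flagged agonists.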
TRHR enhancer – TRH receptor (human) allosteric enhancement. enhancement, % at 2 µM. P34981. AID 493056. TRHR cells, fluo-8 calcium fluorescence, EC20 TRH enhancement. 360,000 tested, 0.66% active; in the data active = enhancement above about 30%; note: 0% is about no effect
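Enhancer read-out: after compound pinning and an initial kinetic agonist-mode read, an EC20 of TRH (10 nM final) was injected and fluo-8 calcium signal (Ex 480/Em 530) followed at 1 s/cycle for 100 cycles in TRHR-expressing cells.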
Starred values were filed as active, the others as inactive; / = no result given. Cut-off read from the data, not from the text of the source, unless noted: active = activation above about 30%; inactive = the rest.

SMILES | D1 potentiator | TRHR agonist | D1 antag | D1 agonist | TRHR enhancer
COc1ccc(-c2nc3ccc(NS(=O)(=O)c4ccc(C)cc4)cc3o2)cc1 | -1 | 0 | 3 | 5 | 3
Cc1ccc(CSc2nc3c(c(=O)[nH]2)C(c2ccncc2)C2=C(CCCC2=O)N3)cc1 (stereo unspecified) | -4 | 0 | -48* | -3 | -1
COc1ccc(/C=N/NC(=O)c2ccccc2O)cc1CN1CCOCC1 | -14 | 0 | -33* | 1 | 2
CCn1c(C(=O)N2CCCC(C(=O)N3CCN(c4ccccc4)CC3)C2)cc2sccc21 (stereo unspecified) | -2 | 0 | -10 | 0 | -4
c1ccc(C2(CN3CCNC[C@H]3Cc3cccc4ccccc34)CC2)cc1 | -7 | 0 | -56* | 77* | 7
CN(C)c1ccc(NC(=O)c2ccc3nsnc3c2)cc1 | -7 | -1 | 6 | 1 | 6
Oc1ccccc1OCc1nc2ccccc2s1 | -6 | -1 | -31* | -1 | -8
CC(C)COc1ccc(C(=O)Nc2cc(-c3ccccc3)no2)cc1 | 1 | 2 | -10 | 8 | -2
CCC1=C(c2ccc(C)cc2)S(=O)(=O)N=C1N1CCC(C(=O)NCc2ccc(C)cc2)CC1 | -2 | 1 | -39* | 0 | 3
CCCOc1ccc(C(=O)NNC(=S)NC(C)=O)cc1 | 0 | 0 | -34* | 1 | -2
Cc1nc(-c2cccc(NC(=O)Nc3ccc([N+](=O)[O-])cc3)c2)no1 | -6 | 2 | -45* | 25 | -9
Cc1cc(NC(=O)NCc2ccc3c(c2)CCN3C(=O)c2ccccc2)ccc1Br | 2 | 0 | 8 | -1 | 2
O=C1NCCNC1(c1c[nH]c2ccccc12)C(F)(F)F (stereo unspecified) | 2 | 0 | 9 | 4 | 4
Cc1cc2c(s1)c1cnn(Cc3c(F)cc(F)cc3F)c(=O)c1n2C | 3 | 0 | 4 | 0 | -2
COc1ccc(NC(=O)NCCCN2CCc3ccccc3C2)cc1 | -8 | 0 | 18 | 0 | -4
O=S(=O)(Nc1ncccn1)c1ccc(NC(=S)Nc2ccc(Cl)cc2)cc1 | -1 | 1 | -8 | 8 | -2
Cc1cccc(N2CCN(C(=O)c3c4c(nc5ccccc35)C(=O)N(C3CCCCC3)C4)CC2)c1C | -3 | 0 | 7 | 1 | -9
COc1cc(C2CC(=O)N(Cc3ccc(F)cc3)c3ccccc3S2)cc(OC)c1OC (stereo unspecified) | -4 | 0 | -4 | 3 | -9
O=C(O)CSc1nc2ccc(NC(=O)COc3ccc(Cl)cc3)cc2s1 | -1 | 1 | -24 | -1 | -3
Cc1ccccc1NC(=O)CSc1nc2c(oc3ccccc32)c(=O)n1Cc1ccco1 | -4 | 1 | -3 | 1 | 1
CO/N=C\CC(=O)Nc1ccc(Cl)c(Cl)c1 | -6 | 0 | -30* | 6 | 5
O=C(NCCCN1CCN(c2cccc(Cl)c2)CC1)c1sc2ncccc2c1-n1cccc1 | -5 | 0 | -35* | 2 | -4
N#C/C(=C/c1ccc(Cl)cc1)c1nc(-c2ccc(Br)cc2)cs1 | -3 | 1 | -7 | 2 | -3
CCCCc1n[nH]c2c1/C(=N/OCC)CC(C)(C)C2 | 35* | -1 | 62 | 62* | 6
CCn1ncc(S(=O)(=O)N2CCN(c3cccc(OC)c3)CC2)c1C | -5 | 0 | -35* | 4 | 25
SMILES | D1 potentiator | TRHR agonist | D1 antag | D1 agonist | TRHR enhancer
COc1cc(OC)c(NS(=O)(=O)c2c(C)nc3sc(C)cn3c2=O)cc1Cl | -3 | 0 | -5 | 9 | -1
COc1ccc(CCNC(=O)c2ccc(OCC(=O)N3CCOCC3)c(OC)c2)cc1OC | 1 | 0 | -42* | 3 | 4
CS(=O)(=O)N(CC(=O)NCC1CCCO1)c1cc(Cl)cc(Cl)c1 (stereo unspecified) | -3 | 0 | -50* | 2 | -1
Cc1cc(C)n(CC(=O)NNC(=O)CCCOc2ccc(Cl)c(C)c2)n1 | 0 | 0 | 12 | 7 | 0
COc1ccc2sc(N(Cc3cccnc3)C(=O)c3cccs3)nc2c1 | -3 | 0 | / | -2 | 2
COc1cc(/C=C2\C(=N)N3N=C(S(C)(=O)=O)SC3=NC2=O)ccc1OCCOc1ccccc1C | -4 | 1 | 6 | 4 | 35*
COc1ccc(CCNC(=O)c2ccc(Cl)c(S(=O)(=O)N3CCCC3)c2)cc1 | -1 | 0 | -50* | 8 | 1
Cc1ccc(CNC(=O)c2cnc(N(C)C)nc2)cc1 | -1 | -1 | -42* | 1 | 4
O=C(CCCSc1nnnn1-c1cccc2ccccc12)c1ccc(F)cc1 | -6 | 0 | -47* | 62* | 5
CC1CCCN(C(=O)N2c3ccccc3Sc3ccccc32)C1 (stereo unspecified) | -4 | 0 | -3 | 1 | -7
CN(C(=O)CN1C(=O)S/C(=C\c2ccc(Cl)cc2)C1=O)C1CCS(=O)(=O)C1 (stereo unspecified) | -5 | 1 | 9 | 5 | 7
COc1ccc(S(=O)(=O)N(CC(=O)Nc2ccccc2Br)Cc2ccccc2)cc1 | 0 | 2 | 15 | 44* | 1
COc1ccc2ccccc2c1-c1sc(Nc2ccccc2)n[n+]1-c1ccc(F)cc1 | -9 | 6 | -40* | 37* | -8
COc1ccc(Nc2cc(C(=O)NCCCN3CCOCC3)c3ccccc3n2)c(OC)c1 | 1 | 2 | 0 | 0 | -3
COc1ccc(NC(=O)CCCN(C)S(=O)(=O)c2ccc(C)cc2)cc1 | -9 | 0 | -60* | 4 | 0
CC12CCC(C(=O)N(c3ccc(Cl)cc3)C1=O)C2(C)C (stereo unspecified) | -6 | 0 | -8 | 1 | -3
COc1ccc(CNC(=O)c2ccc3c(c2)N(Cc2c(F)cccc2Cl)C(=O)CS3)cc1 | -1 | 1 | -11 | 13 | -6
Cc1ccc(C(=O)c2cc3c(cc2N)OCCO3)cc1 | -5 | 0 | -76* | -1 | 0
Cn1c(=O)c2c(nc3n2CC(O)CN3c2ccc(O)cc2)n(C)c1=O (stereo unspecified) | 8 | 0 | 0 | -3 | -1
Cc1cc(C)cc(-n2c(SCC(=O)Nc3ccccc3F)nc3c(oc4ccccc43)c2=O)c1 | -5 | 1 | -4 | 6 | 1
CCOC(=O)c1ccc(NC(=S)N2CCSC2c2ccc(Cl)cc2)cc1 (stereo unspecified) | -8 | 5 | -12 | 31* | 0
Cc1c2cnn(CC(=O)N3CCCCC3)c(=O)c2c(C)n1Cc1ccc(Cl)cc1 | -3 | 1 | -2 | 9 | -5
CC(C)N1CCN(Cc2cccn2-c2nccs2)CC1CCO (stereo unspecified) | 1 | 2 | 6 | 14 | 36*
COc1ccc(OC)c(C(c2nnnn2Cc2ccccc2)N2CCC(C(N)=O)CC2)c1 (stereo unspecified) | -5 | -1 | -45* | 2 | 2
Cc1cc(C)c2c(C)c(C(=O)NCc3ccncc3)oc2c1 | -5 | -1 | -44* | -1 | -2
Cc1ccc(S(=O)(=O)c2nnn3c2nc(N2CCN(c4ccccc4F)CC2)c2ccccc23)cc1C | -1 | 0 | -4 | 0 | 4

Screens: PubChem BioAssay, National Center for Advancing Translational Sciences (NCATS)
